The supplement of paper PMC8728848
Many of the other results were omitted from the sample, so the strongest signals are more common in it than they were.

B1: SspB (Streptococcus gordonii), P16952 (protein)
chain: MKNKKEVYGFRKSKVAKTLCGAVLGTALIAFADKAVFADEVTETTSTSTVEVATTGNPATNLPEAQGEMSQVAKESQAKAGSKESALPVEVSSADLDKAVADAKSAGVKVVQDETKDKGTATTATDNAQKQDEIKSDYAKQAEEIKTTTEAYKKEVAAHQAETDKINAENKAADDKYQKDLKSHQEEVEKINTANATAKAEYEAKLAQYQKDLATVKKANEDSQQDYQNKLSAYQTELARVQKANAEAKEAYEKAVKENTAKNEALKVENEAIKQRNETAKATYEAAMKQYEADLAAIKKANEDNDADYQAKLAAYQTELARVQKANAEAKEAYDKAVKENTAKNTAIQAENEAIKQRNETAKATYDAAVKKYEADLAAVKQANATNEADYQAKLAAYQTELARVQKANADAKATYEKAVEDNKAKNAAIKAENEEIKQRNAVAKTDYEAKLAKYEADLAKYKKEFAAYTAALAEAESKKKQDGYLSEPRSQSLNFKSEPNAIRTIDSSVHQYGQQELDALVKSWGISPTNPDRKKSRAYSYFNAINSNNTYAKLVLEKDKPVDVTYTGLKNSSFNGKKISKVVYTYTLKETGFNDGTKMTMFASSDPTVTAWYNDYFTSTNINVKVKFYDEEGQLMNLTGGLVNFSSLNRGNGSGAIDKDAIESVRNFNGRYIPISGSSIKIHENNSAYADSSNAEKSLGARWNTSEWDTTSSPNNWYGAIVGEITQSEISFNMASSKSGNIWFAFNSNINAIGVPTKPVAPTAPTQPMYETEKPLEPAPVAPSYENEPTPPVKTPDQPEPSKPEEPTYETEKPLEPAPVAPSYENEPTPPVKTPDQPEPSKPEEPNYETEKPLEPAPVAPSYENEPTPPVKIPDQPEPSKPEEPTYDPLPTPPLAPTPKQLPTPPVVPTVHFHYSSLLAQPQINKEIKNEDGVDIDRTLVAKQSIVKFELKTEALTAGRPKTTSFVLVDPLPTGYKFDLDATKAASTGFDTTYDEASHTVTFKATDETLATYNADLTKPVETLHPTVVGRVLNDGATYTNNFTLTVNDAYGIKSNVVRVTTPGKPNDPDNPNNNYIKPTKVNKNKEGLNIDGKEVLAGSTNYYELTWDLDQYKGDKSSKEAIQNGFYYVDDYPEEALDVRPDLVKVADEKGNQVSGVSVQQYDSLEAAPKKVQDLLKKANITVKGAFQLFSADNPEEFYKQYVATGTSLVITDPMTVKSEFGKTGGKYENKAYQIDFGNGYATEVVVNNVPKITPKKDVTVSLDPTSENLDGQTVQLYQTFNYRLIGGLIPQNHSEELEDYSFVDDYDQAGDQYTGNYKTFSSLNLTMKDGSVIKAGTDLTSQTTAETDATNGIVTVRFKEDFLQKISLDSPFQAETYLQMRRIAIGTFENTYVNTVNKVAYASNTVRTTTPIPRTPDKPTPIPTPKPKDPDKPETPKEPKVPSPKVEDPSAPIPVSVGKELTTLPKTGTNDATYMPYLGLAALVGFLGLGLAKRKED
B2: Sialidase (Vibrio cholerae), P37060 (protein)
chain: GAMALFDYNATGDTEFDSPAKQGWMQDNTNNGSGVLTNADGMPAWLVQGIGGRAQWTYSLSTNQHAQASSFGWRMTTEMKVLSGGMITNYYANGTQRVLPIISLDSSGNLVVEFEGQTGRTVLATGTAATEYHKFELVFLPGSNPSASFYFDGKLIRDNIQPTASKQNMIVWGNGSSNTDGVAAYRDIKFEIQGDALNGSMALFDYNATGDTEFDSPAKQGWMQDNTNNGSGVLTNADGMPAWLVQGIGGRAQWTYSLSTNQHAQASSFGWRMTTEMKVLSGGMITNYYANGTQRVLPIISLDSSGNLVVEFEGQTGRTVLATGTAATEYHKFELVFLPGSNPSASFYFDGKLIRDNIQPTASKQNMIVWGNGSSNTDGVAAYRDIKFEIQGDLQALGMALFDYNATGDTEFDSPAKQGWMQDNTNNGSGVLTNADGMPAWLVQGIGGRAQWTYSLSTNQHAQASSFGWRMTTEMKVLSGGMITNYYANGTQRVLPIISLDSSGNLVVEFEGQTGRTVLATGTAATEYHKFELVFLPGSNPSASFYFDGKLIRDNIQPTASKQNMIVWGNGSSNTDGVAAYRDIKFEIQGD

Columns and labels:
Experiment in all cases: glycan array binding signal (z-score within array); higher = stronger binding
Conditions in all cases: glycan notation: IUPAC condensed, linker removed
[1] = target: Neu5Ac(a2-6)Gal(b1-4)GlcNAc(b1-2)Man(a1-3)[Gal(b1-4)GlcNAc(b1-2)Man(a1-6)]Man(b1-4)GlcNAc(b1-4)GlcNAc
Outline: (§1)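 Arrays were curated from the Consortium for Functional Glycomics database, 3228 in total, and kept only where the protein sequence was available. Binding is expressed as a within-array Z-score. This score was averaged across arrays of the same protein sequence at different concentrations or buffers and across linkers, and negative values can be read as non-binding.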

[2] = target: Neu5Ac(a2-6)Gal(b1-4)GlcNAc(b1-2)Man(a1-6)Man(b1-4)GlcNAc(b1-4)GlcNAc
Outline: as §1

[3] = target: Neu5Ac(a2-6)Gal(b1-4)GlcNAc(b1-2)Man(a1-6)[GlcNAc(b1-2)Man(a1-3)]Man(b1-4)GlcNAc(b1-4)GlcNAc
Outline: as §1

[4] = target: Neu5Ac(a2-8)Neu5Ac(a2-8)Neu5Ac(a2-3)Gal(b1-4)Glc
Outline: as §1

[5] = target: Neu5Ac(a2-8)Neu5Ac(a2-8)Neu5Ac(a2-3)[GalNAc(b1-4)]Gal(b1-4)Glc
Outline: as §1

[6] = target: Neu5Gc(a2-3)Gal(b1-3)GlcNAc
Outline: as §1

[7] = target: Fuc(a1-2)[Gal(a1-3)]Gal(b1-4)Glc
Outline: as §1

[8] = target: Fuc(a1-3)GlcNAc
Outline: as §1

[9] = target: Fuc(a1-3)[GalNAc(b1-4)]GlcNAc
Outline: as §1

[10] = target: Gal(a1-3)GalNAc
Outline: as §1

[11] = target: Gal(b1-3)GalNAc
Outline: as §1

[12] = target: Gal(b1-3)GalNAc(b1-4)[Neu5Ac(a2-3)]Gal(b1-4)Glc
Outline: as §1

[13] = target: Gal(b1-3)GlcNAc(b1-3)Gal(b1-4)GlcNAc
Outline: as §1

[14] = target: Gal(b1-3)[Fuc(a1-4)]GlcNAc
Outline: as §1

[15] = target: Gal3S(b1-3)GalNAc
Outline: as §1

[16] = target: Gal6S(b1-4)GlcNAc
Outline: as §1

[17] = target: GalNAc(b1-4)GlcNAc(b1-2)Man(a1-3)[GalNAc(b1-4)GlcNAc(b1-2)Man(a1-6)]Man(b1-4)GlcNAc(b1-4)GlcNAc
Outline: as §1

[18] = target: GlcA(b1-6)Gal
Outline: as §1

[19] = target: GlcNAc(a1-4)Gal(b1-4)GlcNAc(b1-3)Gal(b1-4)Glc
Outline: as §1

[20] = target: GlcNAc(b1-2)Man(a1-3)[GlcNAc(b1-2)Man(a1-6)]Man(b1-4)GlcNAc(b1-4)[Fuc(a1-6)]GlcNAc
Outline: as §1

[21] = target: GlcNAc(b1-3)Gal(b1-4)GlcNAc(b1-3)Gal(b1-4)GlcNAc
Outline: as §1

[22] = target: GlcNAc(b1-4)GlcNAc(b1-4)GlcNAc(b1-4)GlcNAc(b1-4)GlcNAc
Outline: as §1

[23] = target: Kdn(a2-3)Gal(b1-3)GalNAc
Outline: as §1

[24] = target: Man(a1-2)Man(a1-3)[Man(a1-2)Man(a1-6)]Man(a1-6)[Man(a1-2)Man(a1-2)Man(a1-3)]Man(b1-4)GlcNAc(b1-4)GlcNAc
Outline: as §1

[25] = target: Man(a1-3)[Man(a1-6)]Man
Outline: as §1

[26] = target: Neu5Ac(a2-3)Gal(b1-3)GalNAc(b1-3)Gal(a1-4)Gal(b1-4)Glc
Outline: as §1

[27] = target: Neu5Ac(a2-3)Gal(b1-3)[Fuc(a1-4)]GlcNAc(b1-3)Gal(b1-3)[Fuc(a1-4)]GlcNAc
Outline: as §1

[28] = target: Neu5Ac(a2-3)Gal(b1-3)[Neu5Ac(a2-6)]GalNAc
Outline: as §1

[29] = target: Neu5Ac(a2-3)Gal(b1-4)GlcNAc(b1-2)Man(a1-3)[Neu5Ac(a2-6)Gal(b1-4)GlcNAc(b1-2)Man(a1-6)]Man(b1-4)GlcNAc(b1-4)GlcNAc
Outline: as §1

[30] = target: Neu5Ac(a2-3)Gal(b1-4)GlcNAc(b1-3)Gal(b1-4)GlcNAc
Outline: as §1

[31] = target: Neu5Ac(a2-3)Gal(b1-4)GlcNAc6S
Outline: as §1

[32] = target: Neu5Ac(a2-3)Gal(b1-4)[Fuc(a1-3)]GlcNAc(b1-6)[Neu5Ac(a2-3)Gal(b1-3)]GalNAc
Outline: as §1

[33] = target: Neu5Ac(a2-3)Gal6S(b1-4)GlcNAc
Outline: as §1

[34] = target: Neu5Ac(a2-8)Neu5Ac(a2-3)[GalNAc(b1-4)]Gal(b1-4)Glc
Outline: as §1

[35] = target: Neu5Ac(a2-8)Neu5Ac(a2-8)Neu5Ac
Outline: as §1

Binder	glycan array binding signal (z-score) [1]	glycan array binding signal (z-score) [2]	glycan array binding signal (z-score) [3]	glycan array binding signal (z-score) [4]	glycan array binding signal (z-score) [5]	glycan array binding signal (z-score) [6]	glycan array binding signal (z-score) [7]	glycan array binding signal (z-score) [8]	glycan array binding signal (z-score) [9]	glycan array binding signal (z-score) [10]	glycan array binding signal (z-score) [11]	glycan array binding signal (z-score) [12]	glycan array binding signal (z-score) [13]	glycan array binding signal (z-score) [14]	glycan array binding signal (z-score) [15]	glycan array binding signal (z-score) [16]	glycan array binding signal (z-score) [17]	glycan array binding signal (z-score) [18]	glycan array binding signal (z-score) [19]	glycan array binding signal (z-score) [20]	glycan array binding signal (z-score) [21]	glycan array binding signal (z-score) [22]	glycan array binding signal (z-score) [23]	glycan array binding signal (z-score) [24]	glycan array binding signal (z-score) [25]	glycan array binding signal (z-score) [26]	glycan array binding signal (z-score) [27]	glycan array binding signal (z-score) [28]	glycan array binding signal (z-score) [29]	glycan array binding signal (z-score) [30]	glycan array binding signal (z-score) [31]	glycan array binding signal (z-score) [32]	glycan array binding signal (z-score) [33]	glycan array binding signal (z-score) [34]	glycan array binding signal (z-score) [35]
B1	3.2	1.36	0.081	2.25	2.4	0.179	–	–	–	–	–	–	–	–	–	–	–	–	–	–	–	–	–	–	–	–	–	–	–	–	–	–	–	–	–
B2	–	1.84	–	–	–	–	-0.115	-0.622	-0.6	-0.472	-0.469	0.396	-0.474	-0.364	-0.567	-0.619	-0.622	-0.085	-0.574	-0.267	0.631	-0.605	-0.286	0.193	-0.644	-0.275	5.53	2.8	6.62	4.64	2.73	0.955	6.38	-0.257	0.113
